# Measurements reported in PubChem BioAssay.
# Several values for one entry are separate records, joined by “and”; a condition that tells them apart may be missing. Equal entries are not always repeated. Results filed as inconclusive are left out. Activity calls are given as the source filed them.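 The calls were made as follows, unless noted: active = compounds whose cell count with miR-34 switched on is under 0.7 times the count with it off; inactive = the rest.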
# Key:
# [1] = SU-DIPG-VI glioma cell viability, MIPE4.0 library, CellTiter-Glo luminescence, qHTS (AID 1347066; cut-off not given, nearly all actives have AC50 up to about 30 µM;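 also: cells exposed to compound for 48 hours before readout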); conditions: CellTiter-Glo ATP luminescence
# [2] = sensitizers of A549 cells to miR-34 induction, primary screen, imaging, A549 dox-inducible miR-34, nuclei and caspase counts (AID 1347080); conditions: A549 miR-34 inducible, Hoechst nuclei count, 48 h
# [3] = survival rescue of mitochondrial mutant cells in low glucose, primary screen, MELAS cybrids, Rieske KO mouse fibroblasts, CellTiter-Glo (AID 1508586;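 active = mean z-score across replicates of 1.96 or higher in either the MELAS or the Rieske mutant cell line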;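 also: z relative to plate mean and SD of compound and empty wells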)
# [4] = biological target: NAD(+) hydrolase SARM1 (Homo sapiens) (UniProt Q6SZW1); assay: SARM1 TIR NADase inhibitors, cell lysate, NAD-Glo luminescence (AID 1508614;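 active = compound whose remaining NAD level is above about 45 nM, limit read from the data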;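 also: higher remaining NAD means stronger inhibition of SARM1 NADase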); conditions: SAM-TIR HEK293T lysate NADase, at 1 µM, stronger effect = higher value
# Chain of NAD(+) hydrolase SARM1 (Homo sapiens) (Q6SZW1 whole entry, looked up): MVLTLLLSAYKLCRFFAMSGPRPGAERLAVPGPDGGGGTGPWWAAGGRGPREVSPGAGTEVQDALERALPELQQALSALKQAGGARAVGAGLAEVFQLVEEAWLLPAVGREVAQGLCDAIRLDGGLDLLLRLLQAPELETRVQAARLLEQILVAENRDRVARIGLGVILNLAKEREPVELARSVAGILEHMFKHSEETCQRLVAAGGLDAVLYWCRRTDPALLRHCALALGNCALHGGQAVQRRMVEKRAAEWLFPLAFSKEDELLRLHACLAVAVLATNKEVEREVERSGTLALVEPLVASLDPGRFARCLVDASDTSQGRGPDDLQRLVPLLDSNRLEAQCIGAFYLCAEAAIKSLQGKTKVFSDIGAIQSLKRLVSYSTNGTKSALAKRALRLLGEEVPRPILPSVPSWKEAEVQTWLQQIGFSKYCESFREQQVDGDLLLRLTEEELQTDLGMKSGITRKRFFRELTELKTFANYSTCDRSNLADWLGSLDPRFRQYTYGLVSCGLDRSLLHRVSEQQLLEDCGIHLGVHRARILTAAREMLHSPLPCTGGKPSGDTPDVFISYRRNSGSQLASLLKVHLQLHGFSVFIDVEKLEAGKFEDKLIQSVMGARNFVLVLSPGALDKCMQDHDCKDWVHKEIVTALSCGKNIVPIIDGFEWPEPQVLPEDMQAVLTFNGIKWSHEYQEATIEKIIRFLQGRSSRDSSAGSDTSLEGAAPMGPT
# [5] = viability rescue of complex I mutant cybrids, primary screen, cell-based, galactose medium, ATP luminescence (AID 1645843;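 active = z-score of at least 1.8 in each of two replicates, scored against plate mean and spread of sample wells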;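 also: positive z means more ATP and so rescue of galactose-driven cybrid death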); conditions: complex I mutant cybrid cells, 72 h, stronger effect = higher value
# [6] = phospholipid biosynthesis inhibitors in animal cells, primary screen, cell-based, LOPAC library, screen 4 (AID 1347384; call rule not given here); conditions: phospholipid biosynthesis inhibition screen, at 10 µM
# [7] = biological target: Mitogen-activated protein kinase 7 (Homo sapiens) (UniProt Q13164); assay: ERK5 transactivation activators in reporter cells, primary screen, cell-based, HTS (AID 1508626;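 active = luciferase signal above three times the same-plate solvent-only control wells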;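 also: luciferase driven by Gal4-ERK5 fusion binding five Gal4 sites before minimal TATA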); conditions: HeLa Gal4-ERK5 transactivation, 18 h, at 5 µM, stronger effect = higher value
# Chain of Mitogen-activated protein kinase 7 (Homo sapiens) (Q13164 whole entry, looked up, the tested form may be a part): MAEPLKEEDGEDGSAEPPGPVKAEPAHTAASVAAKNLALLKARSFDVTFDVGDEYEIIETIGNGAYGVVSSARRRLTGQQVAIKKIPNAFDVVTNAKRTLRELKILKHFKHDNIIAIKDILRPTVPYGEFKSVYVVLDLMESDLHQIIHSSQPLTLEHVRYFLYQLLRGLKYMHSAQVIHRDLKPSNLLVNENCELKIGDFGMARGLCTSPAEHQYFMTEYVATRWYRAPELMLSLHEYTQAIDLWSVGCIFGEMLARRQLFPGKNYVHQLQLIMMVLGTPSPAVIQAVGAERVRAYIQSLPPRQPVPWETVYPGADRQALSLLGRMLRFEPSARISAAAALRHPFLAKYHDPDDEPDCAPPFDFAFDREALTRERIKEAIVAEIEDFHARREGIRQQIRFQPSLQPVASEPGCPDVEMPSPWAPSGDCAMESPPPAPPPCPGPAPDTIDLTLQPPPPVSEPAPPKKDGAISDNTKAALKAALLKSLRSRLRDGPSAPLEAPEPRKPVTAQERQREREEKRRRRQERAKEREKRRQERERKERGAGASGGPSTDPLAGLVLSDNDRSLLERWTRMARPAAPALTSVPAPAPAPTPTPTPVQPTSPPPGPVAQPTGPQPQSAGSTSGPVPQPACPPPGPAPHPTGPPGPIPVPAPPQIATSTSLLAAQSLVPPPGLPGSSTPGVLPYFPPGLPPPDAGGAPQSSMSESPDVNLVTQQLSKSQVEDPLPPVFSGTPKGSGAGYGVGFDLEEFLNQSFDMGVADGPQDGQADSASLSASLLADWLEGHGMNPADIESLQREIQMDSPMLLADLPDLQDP
# [8] = SU-DIPG-XXV glioma cell viability, MIPE5.0 library, qHTS (AID 1347068; cut-off not given, nearly all actives have IC50 up to about 30 µM)
# [9] = stronger effect = lower value, cell number ratio, induced over uninduced
# [10] = measured here: relative caspase fold change +Dox/-Dox
# [11] = measured here: total cells with miR-34 induction, stronger effect = lower value
# [12] = measured here: total cells without miR-34 induction
# [13] = MELAS cybrid survival, CellTiter-Glo 48 h, stronger effect = higher value
# [14] = Rieske KO mouse fibroblast survival, CellTiter-Glo 72 h
SMILES,outcome [1],"fold change [2, 9]","fold change [2, 10]","cell count [2, 11]","cell count [2, 12]","z-score [3, 13]","z-score [3, 14]",remaining NAD [4],z-score [5],outcome [6],luciferase signal [7],AC50 [1],outcome [8]
COC(=O)Nc1nc2ccc(S(=O)c3ccccc3)cc2[nH]1 (configuration not stated),inactive,1 (inactive) and 0.95 (inactive) and 1.02 (inactive),0.565 and 3.46 and 0.832,5070 and 6690 and 5080,5050 and 7040 and 4970,-0.274 (inactive) and -0.559 (inactive) and -0.178 (inactive),0.754 and 0.142 and 0.645,10 nM (inactive),-0.185 (inactive),–,–,–,–
COCCCC/C(=N\OCCN)c1ccc(C(F)(F)F)cc1,inactive,0.98 (inactive) and 0.926 (inactive) and 0.976 (inactive),1.02 and 0.609 and 0.939,9020 and 8820 and 7770,9200 and 9520 and 7960,0.622 (inactive),-0.626,10 nM (inactive),-0.665 (inactive) and -0.645 (inactive),inactive,88 AU (inactive),–,–
COc1cc2nc(N3CCN(C(=O)C4CCCO4)CC3)nc(N)c2cc1OC (configuration not stated),inactive,–,–,–,–,-0.37 (inactive) and 0.933 (inactive) and -0.482 (inactive),0.344 and 0.726 and -1.05,10 nM (inactive),–,–,64 AU (inactive),–,–
CC(=O)Oc1ccccc1C(=O)Nc1ncc([N+](=O)[O-])s1,–,1.08 (inactive) and 0.866 (inactive),1.12 and 1.29,2500 and 6120,2310 and 7070,-0.496 (inactive) and -0.13 (inactive),-2.39 and 0.602,10 nM (inactive),-1.79 (inactive),–,–,9.59 µM (active),inactive
CC(=O)Nc1ccc(O)cc1,inactive,0.829 (inactive) and 0.996 (inactive) and 0.866 (inactive),0.925 and 0.621 and 1.43,8180 and 9760 and 10200,9870 and 9800 and 11800,0.35 (inactive),-0.0609,10 nM (inactive),-0.13 (inactive),–,40 AU (inactive),–,inactive
COc1cc2nc(N3CCN(C(=O)C4COc5ccccc5O4)CC3)nc(N)c2cc1OC (configuration not stated),–,–,–,–,–,-0.637 (inactive) and 1.46 and 0.739,1.03 and 2.18 and 2.11,10 nM (inactive),-0.385 (inactive) and -0.73 (inactive) and 0.525 (inactive),inactive,32 AU (inactive),23.5 µM (active),–
CN1[C@@H]2CC[C@H]1CC(OC(=O)c1c[nH]c3ccccc13)C2 (some centres not stated),inactive,0.918 (inactive) and 0.888 (inactive),1.65 and 1.61,8920 and 10100,9710 and 11400,0.412 (inactive),0.0805,10 nM (inactive),-0.025 (inactive) and 0.755 (inactive),–,–,–,–
